# This is part of a sample that, as a whole, favours compounds with a hit. Of some 83,000 tested, about 20% had one in any assay.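 Assay: single dose, 48 h. Readout: percent growth (0 = no net growth; negative = cell death). Active: <10.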 Values without a mark were called inactive. The source made the active and inactive calls.
# Experiments:
# Assay in all cases: NCI-60 one-dose screen, 48 h (100 = growth as untreated, 0 = no growth, -100 = all killed)
# NCI-H23 lung = settings: 10 µM unless noted
# NCI-H226 lung = settings: 10 µM unless noted
# NCI-H322M lung = settings: 10 µM unless noted
# HOP-62 NSCLC = settings: 10 µM unless noted
# NCI-H460 lung = settings: 10 µM unless noted
# 786-0 renal = settings: 10 µM unless noted
# MDA-MB-231 breast = settings: 10 µM unless noted
# SF-268 CNS = settings: 10 µM unless noted
# SF-539 CNS = settings: 10 µM unless noted
# M14 melanoma = settings: 10 µM unless noted
# HCT-15 colon = settings: 10 µM
# U251 CNS = settings: 10 µM unless noted
# UO-31 renal = settings: 10 µM unless noted
# SK-OV-3 ovarian = settings: 10 µM unless noted
# OVCAR-3 ovarian = settings: 10 µM unless noted
# MDA-MB-435 melanoma = settings: 10 µM unless noted
# SW-620 colon = settings: 10 µM unless noted
# MCF7 breast = settings: 10 µM unless noted
# HCT-116 colon = settings: 10 µM unless noted
# KM12 colon = settings: 10 µM unless noted
SMILES,growth (NCI-H23 lung) [%],growth (NCI-H226 lung) [%],growth (NCI-H322M lung) [%],growth (HOP-62 NSCLC) [%],growth (NCI-H460 lung) [%],growth (786-0 renal),growth (MDA-MB-231 breast) [%],growth (SF-268 CNS) [%],growth (SF-539 CNS),growth (M14 melanoma) [%],growth (HCT-15 colon) [%],growth (U251 CNS),growth (UO-31 renal),growth (SK-OV-3 ovarian) [%],growth (OVCAR-3 ovarian) [%],growth (MDA-MB-435 melanoma) [%],growth (SW-620 colon) [%],growth (MCF7 breast) [%],growth (HCT-116 colon) [%],growth (KM12 colon) [%]
S=P(N1CCCCCC1)(N1CC1)N1CC1,102,106,121,94.8,107,103%,96.4,96.8,102%,103,118,106%,104%,93.9,112,109,108,94,99.8,105
O=c1cc[nH]c(=O)o1,105,98.4,105,102,106,98.7%,117,99.9,104%,103,104,102%,93.6%,102,107,111,107,96.9,98.1,103
CC(=O)Oc1ccc(Cl)cc1,94.2,91.3,106,87.8,101,99.5%,95.8,83.6,89.1%,98.6,95.1,97.8%,59%,98.1,63.7,101,89.9,87.4,95.3,86.3
COc1cc(C2=NN(c3ccccc3)C(c3sc(N(CCCl)CCCl)nc3Cl)C2)cc(OC)c1OC (stereo not given),92.5,81.8,91.4,79.7,91.6,91.8%,85.6,80.7,110%,91.5,97.5,85.6%,75.5%,77.7,98.7,101,97.2,86.6,80.3,82.8
CO[C@@H](c1ccccc1Cl)[C@H](C)OC(N)=O,93.7,96.4,95.1,96.1,105,98.7%,102,97.4,96.6%,89.9,96.9,94.1%,85.7%,102,111,97.8,100,102,97.2,109
NC(=O)SCC(=O)Nc1ccc([As](=O)(O)O)cc1,86.1,111,123,136,101,82.8%,90.8,100,83.8%,89.7,81.5,44.4%,93.8%,135,103,98.5,73.9,75.3,85.6,97.6
CCC(C)/C=C(C)/C=C/C(=O)c1c(O)c(-c2ccc(O)cc2)c[nH]c1=O (stereo not given),64.6,91.5,59.3,60.8,31.6,49.7%,70,33.3,61.7%,79.1,38.8,40.9%,35%,74.3,40.7,24.2,39.6,18.6,39,40.6
C1CN1c1nc(N2CC2)nc(N2CC2)n1,15.8,58.6,78.1,31.3,16.5,9.79% (active),87.8,30.4,-7.16% (active),25.1,23.8,7.27% (active),1.86% (active),38.1,65.8,63.9,51.8,20.9,42.6,61.8
